# In the library only some 8% were active in any assay of this set; here they are far more common.
# KB-3-1 cytotox – qHTS assay for MDR1-selective chemotherapeutics: Primary screen using the parental adenocarcinoma cell KB-3-1; actives 1.4% (n = 400,000); Potency, µM (top dose mostly 46.1 µM), most hits filed as cytotoxic; KB-3-1 viability, CellTiter-Glo ATP luminescence, 72 h; note: nearly all actives have a fitted effect of over 60% in size
#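 Screening of KB-3-1 cells (DMEM, 10% FBS, phenol-red free) ran from lowest to highest compound concentration; after 72 h at 37 °C viability was read luminescently and curves fitted.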
# SW480 rerep – A quantitative high throughput screen for small molecules that induce DNA re-replication in SW480 colon adenocarcinoma cells. SW480 DNA re-replication, Hoechst DNA content imaging, 48 h. actives 1.8% (n = 340,000). Potency, µM (doses to about 46.1 µM), actives largely listed as activators; note: nearly all actives have a fitted effect of over 55% in size
#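 250 cells/well; 23 nL cpd via pin tool; 48 hr, 37 C, 5% CO2; Hoechst 40 min; imager read of total nuclear intensity, ex 405/em 500-530 nm.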
# KB-V1 MDR tox – qHTS assay for MDR1-selective chemotherapeutics: Primary screen using the drug-selected MDR subline cells KB-V1. KB-V1 MDR cells viability, CellTiter-Glo, 72 h. Potency, µM (highest dose often 46.1 µM), hits mostly cytotoxic. actives 3.4% (n = 400,000); note: nearly all actives have a fitted effect of over 60% in size
#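 KB-V1 MDR subline cells in DMEM (phenol-red free, 10% FBS) exposed to compounds in qHTS concentration series for 72 h at 37 degrees C. Viability read by CellTiter-Glo luminescence; concentration-effect curves fitted after normalization and correction.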
# HT1080NT lethal – qHTS for induction of synthetic lethality in tumor cells producing 2HG: qHTS for the HT-1080-NT fibrosarcoma cell line; HT-1080-NT fibrosarcoma viability, CellTiter-Glo ATP luminescence, 48 h; Potency, µM (series often up to 46.1 µM), actives largely listed as cytotoxic; actives 1.6% (n = 360,000); AID 686970, 2013;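 note: NT is the 2HG producing partner of a matched IDH1 knockdown line; nearly all actives have a fitted effect of over 55% in size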
#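 HT-1080-NT fibrosarcoma cells (2HG-overproducing), 750 cells/well in RPMI with 5% FBS, dosed after 2 h and incubated 48 h at 37C. CellTiter-Glo luminescence normalized to DMSO and no-cell wells; concentration-response curves fitted and classed.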
# MCF10A rereplic – A quantitative high throughput screen for small molecules that induce DNA re-replication in MCF 10a normal breast cells. MCF 10A DNA re-replication, Hoechst nuclear intensity, 48 h. Potency, µM (top dose mostly 46.1 µM), actives largely listed as activators. actives 2.9% (n = 350,000). AID 624296, 2012; note: nearly all actives have a fitted effect of over 50% in size
# HT1080 IDH1KD tx – qHTS for induction of synthetic lethality in tumor cells producing 2HG: qHTS for the HT-1080-IDH1KD cell line; Potency, µM (doses to about 46.1 µM), usual class: cytotoxic; HT-1080 IDH1 knockdown viability, ATP luminescence, 48 h; actives 2% (n = 360,000)
#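 After a 2 h attachment period, IDH1KD HT-1080 cells took pin-transferred compound for 48 h at 37 °C; ATP-based luminescence after 10 min room-temperature reagent incubation reported viability.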
# A number is an active result; 0 = inactive; ? = inconclusive; - = no result shown; ! = not active in a repeat; [ ] = dose if it differs, or a comment. Calls come from the whole dose curve; as a rule, active = well fitted curve in the direction sought with a large enough effect; inconclusive = small, poorly fitted or top-dose-only effect, or another doubt; inactive = no such curve, though single readings can be large; an effect the other way counts as inactive or inconclusive.
SMILES,KB-3-1 cytotox,SW480 rerep,KB-V1 MDR tox,HT1080NT lethal,MCF10A rereplic,HT1080 IDH1KD tx
S=C(Nc1ccc(Cl)cc1)c1nc2ccccc2[nH]1,?,-,5.17µM,?,?,?
O=S(=O)(c1cccc(-c2csc(-c3ccccc3)n2)c1)N1CCOCC1,0,?,0,0,0[0.0737 µM],0
CCN(CC)C(=O)C1CCN(C(=O)c2cnn(-c3ccccc3)c2-n2cccc2)CC1,0,-,0,-,-,-
CCC(C)(C)c1ccc(OCCCC[n+]2cccc(C)c2C)c(C(C)(C)CC)c1,?,0,0,14.6µM,0,20.6µM
Cc1ccc(N=c2ssnc2Cl)cc1,?,?,0,?,?,?
CCn1c(C)cc(C(=O)CSc2nnc(-c3ccco3)o2)c1C,0,6.5µM,?,0,0,0
Cc1ccc(-c2nc(CSCC(=O)N3CCN(c4ccccn4)CC3)c(C)o2)cc1,?,0,?,0,0,0
CC(=O)Nc1ccc(C2=CC(=O)C[C@H](c3ccc(Cl)cc3)C2)cc1,0,?,0,0,18.4µM,0
CCOc1ccc(OC(=O)c2c(-c3ccccc3Cl)noc2C)cc1,0,-,0,-,-,-
CC(=O)Oc1ccc(C2C3=C(CC(C)(C)CC3=O)Nc3cc4c(cc32)OCCO4)cc1 (stereo not drawn),0,0,0,0,0,0
Cc1ccc(C(=O)c2no[n+]([O-])c2C(=O)c2ccc(C)cc2)cc1,0,5.2µM,0,?,7.3µM,?
Cc1ccc(C(=O)NC(=S)Nc2ccc(NC(=O)c3cccc(Cl)c3)cc2)cc1,0,-,0,?,?,26µM
CC(C)CCN(C(=S)Nc1cccc(F)c1)C(C)c1cccs1 (stereo not drawn),0,0,0,0,16µM,0
CN(C)c1c(Cl)cc(/C=C/c2ccnc3ccccc23)cc1Br,18µM,-,16µM,-,-,-
CC(Sc1nc2ccccc2c(=O)n1C)C(=O)Nc1ccc2c(c1)OCCO2 (stereo not drawn),?,?,0,?,?,0
O=C(NCCc1csc(-c2cccnc2)n1)c1cccs1,0,0,0,0,0,0
CCCn1c(=N)c(C#N)cc2c(=O)n3ccccc3nc21,0,?,0,0,0,0
Cc1cc2oc(=O)cc(CN(C)Cc3ccccc3)c2cc1C(C)C,0,?,?,0,15µM,0
O=C(Cc1ccccc1[N+](=O)[O-])NCCC1=CCCCC1,0,0,0,0,0,0
Cc1nn2c(C)c(C(=O)NCc3cccc(Br)c3)cnc2c1-c1ccccc1,0,-,0,-,-,-
Cc1ccc(S(=O)(=O)Nc2ccc(C(=O)Nc3cc(C)on3)cc2)cc1,0,0,0,0,0,0
Cc1ccc(N(C(=O)c2ccco2)C2C=CS(=O)(=O)C2)cc1 (stereo not drawn),?,0,?,0,0,0
Cc1cccc(OCCOCCSc2ncccn2)c1,0,0,0,0,0,0
C=CC[C@H](CC(=O)NCCO)C(=O)N[C@H](COC(=O)[C@@H](CC=C)Cc1ccc(F)cc1)c1ccccc1,0,0,?,0,0,0
CCOc1ccc(NC(=O)CC2C(=O)N(c3ccc(OC)cc3)C(=O)N2CCc2cccs2)cc1 (stereo not drawn),0,0,18µM,0,0,0
SMILES,KB-3-1 cytotox,SW480 rerep,KB-V1 MDR tox,HT1080NT lethal,MCF10A rereplic,HT1080 IDH1KD tx
O=C1NC(Cc2ccc(O)cc2)c2nc3cc(F)c(F)cc3c(=O)n2-c2cc3ccccc3cc21 (stereo not drawn),?,-,0,?,-,18µM
CCOC(=O)n1c(=O)n(Cc2ccccc2C)c2ccccc21,0,0,0,0,0,0
Cc1ccc(CNC(=O)C2CC(c3cccc(F)c3)=NO2)cc1 (stereo not drawn),0,0,?,0,5.8µM,0
O=C(CSc1ccc(-c2ccco2)nn1)NCc1ccc(F)cc1,0,0,0,0,0,0
C1CCC(C(CC2CCCCN2)C2CCCCC2)CC1 (stereo not drawn),?,-,18µM!,12µM,?,16µM
Cc1ccc2c(CC(=O)N(C)c3c(N)n(Cc4ccccc4)c(=O)[nH]c3=O)coc2c1,0,0,0,0,0,0
CCCN(CCC)CCNC(=O)c1sc2nc3n(c(=O)c2c1C)CCCCC3,0,-,0,-,-,-
COc1ccccc1Nc1cc(C(=O)NC2CCC(C)CC2)c2ccccc2n1 (stereo not drawn),0,-,0,-,-,-
CC(=O)NC(CC(C)C)C(=O)NC(CO)C(=O)NC(CCC(=O)O)C(=O)NC(C)C(=O)NC(CC(C)C)C(N)=O (stereo not drawn),0,0,0,0,0,0
CN1C(=O)/C(=C2\SC(N3CCCCCC3)=NC2=O)c2ccccc21,?,0,2.06µM,?,0,0
COc1cc(N=c2ssnc2Cl)c(OC)cc1Cl,0,?,0,?,21µM!,0
CCCCCOC(=O)c1[nH]c2c(c1C)C(=O)C(C(=O)OC)C(C)C2 (stereo not drawn),?,?,18µM,0,21µM,0
Cc1ccc(Cn2ccsc2=NC(=O)CCl)cc1,21µM,0[1.84 µM],?,1µM,?,12µM
COc1ccc(C(=O)c2ccc(OC)cc2OC)cc1,15µM,?,?,23µM,16µM,12µM
COc1cc2nc(C3CCC3)n(NC(=O)COc3ccccc3)c(=O)c2cc1OC,0,0,?,7.08µM,?,0
Cc1ccc(S(=O)(=O)Nc2c(C)nn(C)c2C)cc1,0,0,0,0,0,0
COc1ccc(C)cc1S(=O)(=O)N(CC(=O)N1CCOCC1)Cc1ccccc1,0,0,?,0,0,0
Cc1cc(COc2ccccc2OCc2cc(C)no2)on1,0,0,12µM,0,0,0
CCOc1ccc(-n2nc3c(=O)n(CCN4CCCCC4)nc(C)c3c2C)cc1,0,23µM,0,0,0,0
Cc1ccc(S(=O)(=O)N2CCOCC2)cc1NC(=O)CN1CCC(Cc2ccccc2)CC1,21µM,0,0,0,0,0
C=CCn1c(SCc2ccc(C#N)cc2)nnc1-c1ccccc1,0,0,9.2µM,0,0,0
N#Cc1c(-c2ccc(Cl)cc2)cc(-c2ccccc2)nc1SCC(=O)O,0,0,0,0,0,0
CCc1cc2c(COC(=O)c3cccc(NS(C)(=O)=O)c3)cc(=O)oc2cc1O,0,0,0,?,9.2µM,?
COc1ccc(C2Nc3ccccc3C(=O)N2c2ccccc2)cc1CSc1ccccn1 (stereo not drawn),0,0,4.1µM,0,0,0
COc1cccc(-c2cc(=O)c3cc(NC(=O)c4ccc(N(C)C)cc4)ccc3[nH]2)c1,0,0.58µM,0,1.3µM,0.41µM,0.73µM
CCn1cc(CN2CCCC(C(=O)Nc3cccc(-c4cc5ccccc5[nH]4)c3)C2)cn1 (stereo not drawn),0,?,?,16.4µM,?,?
O=C(CSc1nc2nn(-c3ccccc3)c(=O)c-2c2n1CCCCC2)Nc1ccccc1[N+](=O)[O-],0,0,0,0,0,0

# Assay outcomes deposited in PubChem BioAssay by National Center for Advancing Translational Sciences (NCATS).
